Screening data deposited in PubChem by National Center for Advancing Translational Sciences (NCATS).
DT40 TDP1 CPT: qHTS for Inhibitors of human tyrosyl-DNA phosphodiesterase 1 (TDP1): qHTS in cells in presence of CPT | chicken DT40 Tdp1-/-;hTDP1 cells + 20 nM CPT, ATP luminescence, 48 h | Potency, µM (titrated, usually from 46.2 µM), without a hit: at the highest dose activity change, negative = growth inhibition, most hits filed as inhibitors | hit rate 12% among 420,000; also: nearly all actives have a fitted effect of over 55% in size
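Chicken DT40 Tdp1-/- cells complemented with human TDP1, 400 cells/well, exposed to compounds plus 20 nM camptothecin for at least 48 h at 37 C; viability read as ATP content by CellTiter-Glo luminescence.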
RORgamma inh: qHTS for inhibitors of ROR gamma transcriptional activity | Nuclear receptor ROR-gamma (Mus musculus), P51450 | Drosophila S2 Gal4-RORgamma UAS-luciferase reporter, 20 h | Potency, µM (series often up to 53.6 µM), without a hit: top-dose activity change, negative = inhibition, most hits filed as inhibitors | hit rate 5.4% among 310,000; also: nearly all actives have a fitted effect of over 60% in size
Target sequence (P51450 whole entry, looked up, the tested form may be a part): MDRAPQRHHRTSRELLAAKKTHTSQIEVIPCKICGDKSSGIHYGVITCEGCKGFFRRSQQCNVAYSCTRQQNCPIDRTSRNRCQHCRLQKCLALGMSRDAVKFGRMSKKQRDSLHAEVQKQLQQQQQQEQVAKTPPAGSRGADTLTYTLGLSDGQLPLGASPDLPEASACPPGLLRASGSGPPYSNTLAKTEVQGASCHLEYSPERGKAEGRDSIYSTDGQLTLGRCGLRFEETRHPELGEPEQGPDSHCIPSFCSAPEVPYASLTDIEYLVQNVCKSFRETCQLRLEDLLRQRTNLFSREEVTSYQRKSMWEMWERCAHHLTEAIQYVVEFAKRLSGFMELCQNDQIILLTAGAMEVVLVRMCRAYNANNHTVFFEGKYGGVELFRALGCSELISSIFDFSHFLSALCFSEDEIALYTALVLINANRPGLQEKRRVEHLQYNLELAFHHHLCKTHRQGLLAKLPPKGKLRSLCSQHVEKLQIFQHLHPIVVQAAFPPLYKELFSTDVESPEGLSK
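A Gal4/UAS one-hybrid system in insect cells: metallothionein-promoter Gal4–ROR gamma fusion plus Photinus luciferase reporter. Copper sulfate 700 uM final, 20 hr ambient incubation, luminescent detection after 10 min with reagent.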
TDP1 inh: qHTS Assay for Inhibitors of Tyrosyl-DNA Phosphodiesterase (TDP1); Potency, µM (highest dose often 130 µM), for the others: at the top dose activity change, negative = inhibition, actives largely listed as inhibitors; Tyrosyl-DNA phosphodiesterase 1 (Homo sapiens), Q9NUW8; recombinant TDP1, AlphaScreen DNA substrate cleavage; hit rate 0.28% among 350,000; also: nearly all actives have a fitted effect of over 40% in size
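Enzyme-compound mixtures sat 15 min at room temperature, followed by a 5 min reaction with 15 nM final substrate and 10 min with AlphaScreen beads. Recombinant human Tdp1 was used at 1 nM final.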
TDP1 cell noCPT: qHTS for Inhibitors of human tyrosyl-DNA phosphodiesterase 1 (TDP1): qHTS in cells in absence of CPT; DT40 Tdp1-/- hTDP1 cells, no CPT, ATP luminescence, 48 h; Potency, µM (titrated, usually from 46.2 µM), for the others: at the highest dose activity change, negative = growth inhibition, most hits filed as inhibitors; hit rate 15% among 420,000; also: nearly all actives have a fitted effect of over 55% in size
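No-CPT arm: Tdp1-/-;hTDP1 DT40 cells (400/well) plus compounds, incubated ≥48 hr at 37 °C. Readout CellTiter-Glo luminescence.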
VP16 counter: VP16 counterscreen qHTS for inhibitors of ROR gamma transcriptional activity; Potency, µM (top dose mostly 53.6 µM), for inactives: at the top dose activity, negative = inhibition, most hits filed as inhibitors; Drosophila S2 Gal4-VP16 UAS-luciferase, luminescence, 20 h; hit rate 3.5% among 310,000;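 also: Gal4-VP16 expression switched on by copper sulfate through the metallothionein promoter; nearly all actives have a fitted effect of over 50% in size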
Starred values were filed as active, the others as inactive; ? = inconclusive; nt = no result given; [ ] = another dose, or the depositor's remark. Sampled rows, rich in hits. Any-hit rate of the full collection: about 19%. Calls follow the shape of the dose curve; as a rule, active = well fitted curve in the direction sought with a large enough effect; inconclusive = small, poorly fitted or top-dose-only effect, or another doubt; inactive = no such curve, though single readings can be large; an effect the other way counts as inactive or inconclusive. % is scaled to controls: 0 for no effect and ±100 for the full control effect; potency is read from the fitted curve at half-maximal effect.

SMILES | DT40 TDP1 CPT | RORgamma inh | TDP1 inh | TDP1 cell noCPT | VP16 counter
Cc1cc(C)nc(/N=C(\N)Nc2ccc(CC(=O)OC(C)C)cc2)n1 | ? | ? | nt | 3.3µM* | ?
OCCN1CCN(c2nc(N3CCCCC3)nc(N3CCCCC3)n2)CC1 | ? | -9% | -3% | 18µM* | -2%
COc1cc(C(=O)N(Cc2ccccc2)c2cccc(C)c2)ccc1OCC(=O)N1CCOCC1 | ? | nt | nt | 16µM* | nt
O=S(=O)(c1ccccc1)c1nnn2c1nc(NC1CCN(Cc3ccccc3)CC1)c1ccccc12 | 5.8µM* | -7% | 2% | 8.2µM* | -5%
Cc1ccc(NC(=O)CC2NCCN(Cc3ccccc3)C2=O)cc1 (configuration not stated) | 3% | 18% | 3% | -12% | 2%
O=C(NCC(c1ccco1)N1CCCCC1)c1cc2c(s1)CCCC2 (configuration not stated) | 18µM* | nt | 1% | 16µM* | nt
Cc1cc(C)cc(NC(=O)c2cccc3c2C(=O)N(C2CCCCC2)C3)c1 | -2% | -14% | 0% | 29% | 2%
CC(C)(C)OC(=O)N1CCC(NC(=O)c2[nH]cnc2C(=O)Nc2ccccc2)CC1 | ? | nt | 1% | ? | nt
Cc1nn(-c2ccccc2)c(Cl)c1C(=O)NCCCCNC(=O)c1c(C)nn(-c2ccccc2)c1Cl | 4% | 42% | 7% | -5% | 2%
Cc1nc2cc(NC(=O)NCc3ccco3)ccc2o1 | 0% | 34% | 3% | -14% | 28%
CN(CC(=O)Nc1ccccc1Br)C(=O)c1cccn1C | -19% | nt | 3% | -13% | nt
CC(=O)c1ccc2c(c1)OCCOCCOCCOCCO2 | 3% | 33% | 0% | -1% | 3%
CCOc1ccccc1N(CC(=O)Nc1ccc(OC)cc1OC)S(=O)(=O)c1ccccc1 | ? | 21% | nt | 26µM* | 4%
COCc1nnc(NC(=O)COc2ccc3c(c2)OCO3)s1 | 7% | -25% | 9% | 4% | 0%
Fc1ccc(N=C2NN=C(c3cc(F)ccc3F)CS2)cc1 | ? | ? | 5% | 15µM* | ?
COc1ccc(F)cc1C(=O)C1CCCN(Cc2c[nH]c3ccccc23)C1 (configuration not stated) | 4.1µM* | 5% | -2% | 4.6µM* | -5%
Cc1ccccc1NC(=O)CNC(=O)c1ccc(C(F)(F)F)cc1 | 0% | 23% | 3% | -3% | 1%
CC(C)C[C@H](NC(=O)[C@H](Cc1ccccc1)NC(=O)c1cnccn1)B(O)O | 0.0042µM* | nt | nt | 0.0075µM* | nt
COc1ccc(Nc2nc(N)nc(CSc3nc4cc(OC)ccc4s3)n2)cc1 | 12µM* | nt | 6% | 15µM* | nt
O=C(O)CCCC(=O)N1CCC(C(O)(c2ccccc2)c2ccccc2)CC1 | -4% | 0% | 6% | -3% | -12%
CC(C)n1nccc1N(Cc1ccc(Br)cc1)S(=O)(=O)c1ccccc1 | 23µM* | 1% | nt | ? | 11%
Cn1c(=O)n(C)c2cc(N3CCCCC3)c(NC(=O)c3ccccc3)cc21 | 29µM* | -31% | 0% | ? | 0%
Cc1cccnc1NC(=O)c1c(O)c2ccccc2n(C)c1=O | ? | 3%[0.365 µM] | 3% | 23µM* | nt
N#Cc1ccsc1NC(=O)COC(=O)c1cc(Br)ccc1O | 1% | -2% | 8% | -8% | -1%
Cc1ccc2nc(-c3ccc(NS(=O)(=O)c4ccc(F)cc4)cc3)sc2c1 | ? | nt | -4% | ? | nt
SMILES | DT40 TDP1 CPT | RORgamma inh | TDP1 inh | TDP1 cell noCPT | VP16 counter
Cc1cccc(NC(=O)c2ccccc2O)c1C | 21µM* | ? | 0% | ? | 1.1µM*
Cc1cccc(N2CCN(CCCNC(=O)C3CCCN(c4ncnc5c4nc4n5CCCCC4)C3)CC2C)c1 (configuration not stated) | ? | 13% | 5% | 12µM* | 2%
COc1ccc(OC)c(N2CC(O)=C(c3nc4ccccc4s3)C2=N)c1 | ? | 19% | 12% | ? | 4%
O=C(COC(=O)Cc1ccccc1F)Nc1cc(S(=O)(=O)N2CCOCC2)ccc1N1CCCC1 | -11% | 44% | -3% | -20% | 4%
CCC1Nc2ncnc(N3CCCCC3)c2N(Cc2ccc(C)cc2)C1=O (configuration not stated) | ? | nt | 3% | ? | nt
Cc1nn(-c2ccccc2)c2c1N(CCCC(=O)NCc1ccc(N(C)C)cc1)C(=O)CS2 | 23µM* | nt | 8% | 23µM* | nt
COc1ccc(-c2noc(CCc3ccccc3)n2)cc1 | -8% | 30% | -12% | -4% | 15%
Cc1cc(C#N)c(C)c(SCc2[nH]nc3c2C(c2ccccc2)C(C#N)=C(N)O3)n1 (configuration not stated) | 6% | 33% | 5% | 0% | ?
COC(=O)N1CCC2(CCCN(Cc3cc(C(F)(F)F)cc(C(F)(F)F)c3)C2)CC1 | -2% | -5% | nt | 1% | 13%
O=C(C[n+]1ccc2ccccc2c1)c1ccc(NC(=O)c2ccccc2)cc1 | 5.8µM* | 15% | 5% | 7.3µM* | 0%
c1ccc(C2Nc3ccccc3-c3nc4ccccc4n32)nc1 (configuration not stated) | ? | 8.9µM* | 6% | ? | -9%
O=C(Nc1ccc2c(c1)OCCO2)C(c1cc2ccccc2o1)N1CCN(c2ccc(F)cc2)CC1 (configuration not stated) | ? | nt | nt | -20% | nt
COc1cccc(-c2cc(N3C(=O)Nc4ccccc4N3O)n[nH]2)c1 | -23% | -23% | 11% | 4% | -1%
Cc1cccc(OCC(=O)Nc2ccc(S(=O)(=O)N(Cc3ccccc3)c3ccccc3)cc2)c1 | 10µM* | nt | -1% | 3.3µM* | nt
COc1ccc(NC(=O)/C=C/c2ccc(S(=O)(=O)N3CCOCC3)cc2)cc1 | -2% | nt | 0% | 0% | nt
O=C(NCc1ccccn1)c1ccc2c(=O)n(CCc3ccccc3)c(=O)[nH]c2c1 | 21µM* | 27% | -7% | ? | 10%
NC(=O)C1CCN(CC(=O)c2c[nH]c3ccc(F)cc23)CC1 | 9% | -35% | 0% | 5% | 16µM*
COc1ccc(C(=O)NC(=O)COC(=O)c2ccc(C)o2)cc1 | -8% | nt | -5% | 24% | nt
COc1ccc(C(CNC(=O)c2oc3ccc(C)cc3c2C)N2CCCCC2)cc1 (configuration not stated) | 21µM* | 19% | 3% | ? | -7%
Cc1nnc(Sc2nc3c(c(=O)n(C)c(=O)n3C)n2Cc2ccc(Cl)cc2)s1 | ? | ? | -4% | 16µM* | 1%
COc1ccc(-n2c(SCC(=O)Nc3ccc(NC(C)=O)cc3)nc3ccccc3c2=O)cc1 | 13µM* | 4% | nt | -23% | -3%
Cc1csc(N(C(=O)c2ccccc2F)c2ccccc2)n1 | 23µM* | 6% | 2% | 10µM* | 8%
CC(C)NCC(O)COc1ccc(COCCOC(C)C)cc1 (configuration not stated) | 3% | 20% | 8% | 29% | 2%
